Only some compounds are listed: those with a hit (about 18% of all), similar ones and a draw of the others.
PLK1 PBD block – qHTS for Inhibitors of PLK1-PDB (polo-like kinase 1 - polo-box domain): Primary Screen; Serine/threonine-protein kinase PLK1 (Homo sapiens), P53350; Plk1 PBD binding of FITC phosphopeptide, fluorescence polarization; actives 2.8% (n = 360,000); Potency, µM, for inactives: max response, negative = inhibition, actives largely listed as inhibitors; further: series mostly up to about 57 µM; nearly all actives have a fitted effect of over 65% in size
TDP1 cell CPT – qHTS for Inhibitors of human tyrosyl-DNA phosphodiesterase 1 (TDP1): qHTS in cells in presence of CPT | chicken DT40 Tdp1-/-;hTDP1 cells + 20 nM CPT, ATP luminescence, 48 h | Potency, µM (doses to about 46.2 µM), for the others: at the top dose activity change, negative = growth inhibition, actives largely listed as inhibitors | actives 12% (n = 420,000) | AID 686979, 2013; further: nearly all actives have a fitted effect of over 55% in size
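Cell growth measured by CellTiter-Glo luminescence after a minimum 48 h, 37 C compound exposure with 20 nM CPT in Tdp1-knockout DT40 cells stably expressing hTDP1, seeded 400/well; qHTS titration format.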
DT40 TDP1 no CPT – qHTS for Inhibitors of human tyrosyl-DNA phosphodiesterase 1 (TDP1): qHTS in cells in absence of CPT. actives 15% (n = 420,000). DT40 Tdp1-/- hTDP1 cells, no CPT, ATP luminescence, 48 h. Potency, µM (titrated, usually from 46.2 µM), without a hit: at the highest dose activity change, negative = growth inhibition, hits mostly inhibitors. AID 686978, 2013; further: nearly all actives have a fitted effect of over 55% in size
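Luminescent ATP content (CellTiter-Glo) served as the growth readout. Knockout chicken DT40 cells expressing human TDP1 were exposed to compounds without camptothecin for a minimum 48 hr at 37 °C.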
VDR inh – Inhibitors of the vitamin D receptor (VDR): qHTS. Vitamin D3 receptor (Homo sapiens), P11473. actives 0.93% (n = 400,000). VDR-SRC2-3 peptide fluorescence polarization, 2 h. Potency, µM, for the others: max response, negative = inhibition, actives largely listed as inhibitors
Target sequence (P11473 whole entry, looked up): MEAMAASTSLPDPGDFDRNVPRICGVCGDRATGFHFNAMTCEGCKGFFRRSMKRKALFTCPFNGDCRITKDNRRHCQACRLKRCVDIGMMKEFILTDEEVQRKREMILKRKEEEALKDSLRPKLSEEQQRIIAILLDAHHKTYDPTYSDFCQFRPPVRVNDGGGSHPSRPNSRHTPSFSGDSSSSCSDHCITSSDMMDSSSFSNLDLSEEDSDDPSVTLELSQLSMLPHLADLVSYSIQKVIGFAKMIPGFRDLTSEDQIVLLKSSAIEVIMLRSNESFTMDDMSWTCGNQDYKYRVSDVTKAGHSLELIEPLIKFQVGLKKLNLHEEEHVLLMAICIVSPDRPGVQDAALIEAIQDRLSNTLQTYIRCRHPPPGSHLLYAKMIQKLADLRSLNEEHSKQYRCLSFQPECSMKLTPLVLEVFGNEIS
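Fluorescence polarization assay measuring small-molecule disruption of VDR binding to the coregulator peptide SRC2-3. Compounds were pin-transferred (23 nl) into the reagent mix and incubated 2 h at room temperature before reading.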
TDP1 inh – qHTS Assay for Inhibitors of Tyrosyl-DNA Phosphodiesterase (TDP1) | recombinant TDP1, AlphaScreen DNA substrate cleavage | Potency, µM (top dose mostly 130 µM), for inactives: at the top dose activity change, negative = inhibition, hits mostly inhibitors | actives 0.28% (n = 350,000); further: nearly all actives have a fitted effect of over 40% in size
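Here, a 5' biotin and 3' phosphotyrosine-FITC DNA oligonucleotide reports Tdp1 activity: intact substrate bridges AlphaScreen beads, while cleavage leaves a 3' phosphate and drops signal. All incubations at room temperature.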
KAT2A inh – qHTS Assay for Inhibitors of GCN5L2; Potency, µM (series often up to 58.9 µM), for inactives: top-dose activity change, negative = inhibition, actives largely listed as inhibitors; Histone acetyltransferase KAT2A (Homo sapiens), Q92830; actives 0.21% (n = 390,000); GCN5L2 HAT assay, ThioGlo1 CoA-SH fluorescence
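Preincubate 20nM GCN5L2 with compound 15 min, RT → add 50uM ThioGlo1 + 75uM H3(1-25) + 70uM acetyl-CoA → read fluorescence 0 and 20 min. Primary qHTS; fluorescent artifacts likely.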
An asterisk follows results filed as active; ? = inconclusive; · = not tested or not shown; [ ] = dose if it differs, or a comment. The call rests on the fitted dose curve; in most records, active means well fitted curve in the direction sought with a large enough effect; inconclusive means small, poorly fitted or top-dose-only effect, or another doubt; inactive means no such curve, though single readings can be large; an effect the other way counts as inactive or inconclusive. On the % scale 0 is the no-effect control and ±100 the full control effect; potency means the concentration at half of the fitted maximal effect.

SMILES | PLK1 PBD block | TDP1 cell CPT | DT40 TDP1 no CPT | VDR inh | TDP1 inh | KAT2A inh
O=c1[nH]c2ccccc2nc1-c1nnnn1C1CCCC1 | -5% | -12% | -20% | · | · | ·
C=CCn1c(SCC(=O)NNC(=S)Nc2ccccc2)nnc1-c1ccccc1 | 1% | 21% | -3% | -4% | · | -1%
CCc1ccccc1NC(=O)c1noc2c1CC(C(C)(C)C)CC2 (stereo not given) | · | ? | ? | -14% | -4% | 0%
COc1ccc(-c2csc(NC(C)c3nc4cc(C(F)(F)F)ccc4n3CCOCCO)n2)cc1 (stereo not given) | -15% | 16µM* | 18µM* | -15% | · | ·
O=C(NCc1ccc(Cl)cc1)c1ccc(-c2ccc(F)c(F)c2)c2ccoc12 | -10% | ? | ? | · | · | ·
CC1CCC2(CC1)NC(=O)N(CC(=O)N1CCN(S(=O)(=O)c3ccc4c(c3)CCC4)CC1)C2=O (stereo not given) | -9% | ? | ? | -6% | 0% | -4%
O=S(=O)(c1ccc(N2CCOCC2)c(Cl)c1)N1CCOCC1 | 1% | ? | -26% | -4% | 7% | -2%
CC(C)(C)OC(=O)N1CCC[C@H]1C(=O)Nc1ccc(C#N)cc1 | -9% | -8% | ? | 10% | · | ?
CCCCn1c(SCC(=O)Nc2cccc(OC)c2)nc2c(sc3ccccc32)c1=O | · | -8% | -19% | 2% | 0% | 4%
Cc1ccc(Sc2c(C)nn(C(=O)COc3ccc(F)cc3)c2C)cc1 | · | -2% | -2% | -1% | · | 14%
CC1CCC(NC(=O)CCS(=O)(=O)c2ccc3c(c2)CCN3C(=O)C2CC2)CC1 (stereo not given) | -11% | -23% | 0% | -8% | 1% | -3%
Cc1ccc(/C=N/NC(=O)c2cccnc2)s1 | 5% | ? | -19% | 1% | 6% | -17%
c1ccc(Nc2nc(-c3ccccc3)nc3ccccc23)cc1 | 0% | -16% | 0% | -12% | · | -21%
C[C@@H]1CN(Cc2ccc3c(c2)CN(Cc2cccc(O)c2)CCO3)C[C@H](C)O1 | · | -1%[9.04 µM] | ? | · | · | ·
CCN(c1ccccc1)S(=O)(=O)c1ccc(Cl)c(NC(=O)CN2CCN(C)CC2)c1 | -1% | ? | -8% | -9% | 1% | 0%
COc1ccc(CN2C[C@@H](CO)O[C@@H](n3cnc4c(NCc5ccc(F)cc5)ncnc43)C2)cc1 | 0% | ? | ? | · | · | ·
O=C(c1cc[n+]([O-])cc1)N1CCCC(N2CCN(c3cccc(C(F)(F)F)c3)CC2)C1 (stereo not given) | -9% | 10µM* | ? | -19% | 1% | 1%
O=C1c2ccccc2C(=O)N1Cc1ccc2c(c1)OCO2 | 1% | 13% | 12% | 11% | 9% | -1%
O=C(O)CCCC(=O)Nc1ccn(-c2ccccc2)n1 | 11µM* | 18µM* | ? | -13% | -1% | 0%
Cc1cc(N2CCCCC2)nc(NCc2ccccc2)n1 | -3% | 10µM* | 7.3µM* | -4% | 4% | 34%
CCc1c(C)[nH]c2ccccc2c1=O | 1% | ? | 21µM* | 20% | 0% | 0%
COC(=O)[C@H](Cc1ccccc1)NC(=O)c1cc(COc2c(F)cccc2F)on1 | 30µM* | -24% | -13% | -29% | -8% | -5%
COc1ccc(C(CNC(=O)CCNS(=O)(=O)c2ccc(Br)cc2)N2CCOCC2)cc1 (stereo not given) | 5% | -15% | -1% | 9% | · | ·
CC(C)C[C@H](NC(=O)c1nc[nH]c1C(=O)N1CCN(c2ccccc2)CC1)C(=O)OC(C)(C)C | -3% | 21µM* | ? | -17% | 8% | 0%
O=S(=O)(c1ccccc1Br)N1CCN(c2nc(-c3cccs3)nc3ccccc23)CC1 | · | ? | ? | -14% | 0% | ·
SMILES | PLK1 PBD block | TDP1 cell CPT | DT40 TDP1 no CPT | VDR inh | TDP1 inh | KAT2A inh
COc1ccccc1NS(=O)(=O)c1cc(NC(C)=O)ccc1N1CCCCC1 | 9.5µM* | -19% | -6% | ? | 3% | -15%
COc1ccccc1NS(=O)(=O)c1cc(N)ccc1N1CCCC1 | 6.7µM* | ? | ? | 89µM* | 7% | -14%
O=C(NC(=O)c1ccccc1F)Nc1nc(-c2cccs2)cc(C(F)(F)F)n1 | -2% | 23µM* | ? | -11% | 5% | 2%
O=C(NC(NNc1ccc([N+](=O)[O-])cc1)(C(F)(F)F)C(F)(F)F)c1ccccc1Cl | ? | 1% | -15% | 79µM* | 9% | -1%
C[C@@H]1CN(Cc2ccc3c(c2)CN(Cc2cccn2-c2ccc(Cl)cn2)CCO3)C[C@H](C)O1 | · | 7%[9.04 µM] | -7% | · | · | ·
Cc1ccc(C)c(S(=O)(=O)N2CCN(C(=O)CCC(=O)c3cc(C)sc3C)CC2)c1 | 0% | ? | 23µM* | -8% | -4% | -8%
C[C@H](NC(=O)c1ccc(C(C)(C)C)cc1)C(=O)N1CCN(C/C=C/c2ccccc2)CC1 | 4% | ? | 21µM* | -1% | 4% | -7%
CNC(=O)c1ccc(Nc2nc(-c3ccccc3)nc3ccccc23)cc1 | 0% | 16µM* | 13µM* | 8% | 8% | -19%
Cc1sc2ncnc(NCC3(N4CCOCC4)CCCCC3)c2c1C | -6% | 21µM* | 23µM* | -2% | 0% | -5%
CC1=N/C(=C/c2ccc([N+](=O)[O-])cc2)C(=O)N1c1ccc(Cl)cc1Cl | -4% | ? | 26µM* | 1% | -10% | -5%
O=C(O)c1ccc(-c2noc(-c3ccccc3F)n2)cc1 | · | · | · | -7% | 7% | ·
CCOc1ccc(-c2nn3c(-c4cc(-c5ccccc5)n[nH]4)nnc3s2)cc1 | · | 16µM* | 14µM* | -12% | 0% | ·

Screening results: PubChem BioAssay, National Center for Advancing Translational Sciences (NCATS)
